# Results filed as inconclusive are left out. Unmarked numbers belong to inactive results. Calls of active or inactive are those of the source. Calls follow the shape of the dose curve; as a rule, active = well fitted inhibition curve with a large enough effect; inconclusive = small, poorly fitted or top-dose-only effect; inactive = flat fitted curve, though single readings scatter.
# Test system: astro (control astrocytes)
# Test: Drug repurposing screens with cells derived from glioblastoma tumor samples (AID 1345199); also: nearly all actives have a fitted effect of over 40% in size
# Conditions: viability, ATP luminescence, 48 h; series mostly up to 45.9 µM; activity, negative = cell killing: at the top concentration
# Method: CD133+ cells were isolated from GBM patient biopsies and cultured as neurospheres. Neurospheres from four patients were used to screen the NCATS pharmaceutical collection (NPC) library of approved drugs and bioactive compounds. […] The neurospheres were incubated with drugs for 48 hours in 1536-well format, then assayed with an ATP content cell viability assay. […] These hits were cherry picked to confirm activity in the four original GBM lines screened plus three other slower growing GMB lines (unable to yield enough cells for a full primary screen). Variable activities of the confirmed primary hits in the different GBM patient lines were observed. The patient line 206 responded to the greatest number of compounds and line 923 responded to the least amount of active compounds.
# % is scaled to controls: 0 for no effect and ±100 for the full control effect; potency is read from the fitted curve at half-maximal effect.
SMILES,"activity, negative = cell killing",Potency
CCC[C@H](N[C@@H](C)C(=O)N1[C@@H]2CCCC[C@H]2C[C@H]1C(=O)O)C(=O)OCC,-16%,–
CC(C)CN(C[C@@H](O)[C@H](Cc1ccccc1)NC(=O)O[C@H]1CO[C@H]2OCC[C@H]21)S(=O)(=O)c1ccc(N)cc1,-20.4%,–
CC[C@H](C)C(=O)O[C@H]1C[C@H](O)C=C2C=C[C@H](C)[C@H](CC[C@@H](O)C[C@@H](O)CC(=O)O)[C@H]21,-7.28%,–
NCC1CCC(C(=O)O)CC1 (configuration not stated),-11.1% [at 21.2 µM],–
CN1CCN2c3ncccc3Cc3ccccc3C2C1 (configuration not stated),-26%,–
CN1CC(=O)N2C(Cc3c([nH]c4ccccc34)[C@H]2c2ccc3c(c2)OCO3)C1=O (some centres not stated),-26.3%,–
CCC(=O)OCC(=O)[C@@]1(OC(=O)CC)[C@@H](C)C[C@@H]2[C@H]3CCC4=CC(=O)C=C[C@]4(C)[C@@]3(F)[C@@H](O)C[C@@]21C,-8.5%,–
N#Cc1c(N(CC(=O)O)CC(=O)O)sc(C(=O)O)c1CC(=O)O,-9.05%,–
CN(C)CCN(Cc1ccc(Cl)cc1)c1ccccn1,-7.41% [at 21.2 µM],–
CCCCC(F)(F)[C@@]1(O)CC[C@H]2[C@H](CC(=O)[C@@H]2CCCCCCC(=O)O)O1,-27.9%,–
O=C(Nc1cccc2c(=O)cc(-c3nn[nH]n3)oc12)c1ccc(OCCCCc2ccccc2)cc1,-23.5%,–
COc1cc2c(cc1OC)CC(=O)N(CCCN(C)C[C@H]1Cc3cc(OC)c(OC)cc31)CC2,-16.8%,–
O=C(CCCN1CCN(c2ccc(F)cc2)CC1)NC1c2ccccc2CSc2ccccc21 (configuration not stated),-25%,–
CC[C@H]1OC(=O)[C@H](C)[C@@H](O[C@H]2C[C@@](C)(OC)[C@@H](O)[C@H](C)O2)[C@H](C)[C@@H](O[C@@H]2O[C@H](C)C[C@H](N(C)C)[C@H]2O)[C@](C)(O)C[C@H](C)C(=NOCOCCOC)[C@H](C)[C@@H](O)[C@]1(C)O,7.95%,–
CS(=O)(=O)c1ccc(C2=C(c3ccccc3)C(=O)OC2)cc1,-12%,–
Clc1ccc(COC(Cn2ccnc2)c2ccc(Cl)cc2Cl)c(Cl)c1 (configuration not stated),-29.4% [at 21.2 µM],–
CC(C)(CO)[C@@H](O)C(=O)NCCC(=O)O,-12.3%,–
Fc1ccc(C(c2ccc(F)cc2)N2CCN(CC=Cc3ccccc3)CC2)cc1,–,35.5 µM (active)
NS(=O)(=O)c1cc(Cl)c(Cl)c(S(N)(=O)=O)c1,-9.53% [at 21.2 µM],–
COc1ccc(-c2nc3ccc(C4=NNC(=O)CC4C)cc3[nH]2)cc1 (configuration not stated),–,11.2 µM (active)
COc1ccnc(CS(=O)c2nc3ccc(OC(F)F)cc3[nH]2)c1OC (configuration not stated),-23.6%,–
O=C(O)c1nc(=O)[nH]c(=O)[nH]1,-8.82%,–

# Reference: PubChem BioAssay (NCATS)
